From PubChem BioAssay
Calls of active or inactive are those of the source.

How the values were obtained:
[1] = optical density shifts of acrAB sulA E. coli – strain DRC41, OD650, 48 h, E. coli filamentation inducer project, primary screen (AID 1152); conditions: higher = more signal, called active from +8 up or from −8 down;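 note: E. coli MC1000 strain DRC41 lacking acrAB efflux pump and sulA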
[2] = probe aLefty1 binding on compound microarray – biochemical, small-molecule microarray, 635/667 nm fluorescence, primary screen (AID 1153); conditions: higher = more signal;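 note: score merges spot fluorescence with signal-to-noise ratio from the scanned slide images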
[3] = plasmodial surface anion channel blockers, osmotic lysis – cell-based, P. falciparum Indochina, OD700, 1 h, primary screen (AID 1154); conditions: P. falciparum Indochina infected RBC osmotic lysis, higher = more signal, called active from +8 up or from −8 down
[4] = plasmodial surface anion channel blockers, osmotic lysis – cell-based, P. falciparum Indochina, OD700, 2 h, primary screen (AID 1155);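 note: lysis reports solute entry through the parasite surface anion channel PSAC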; conditions: P. falciparum Indochina infected erythrocytes, higher = more signal, called active from +8 up or from −8 down
[5] = changes in parasitized red cell lysis, either direction – P. falciparum Indochina, OD700, 3 h, PSAC antagonist project, primary screen (AID 1156); conditions: P. falciparum-infected erythrocytes, osmotic lysis, higher = more signal, called active from +8 up or from −8 down
[6] = plasmodial surface anion channel blockers, osmotic lysis – cell-based, P. falciparum Indochina, OD700, 18 h, primary screen (AID 1157); conditions: P. falciparum Indochina infected erythrocytes, osmotic lysis OD700, 18 h; higher = more signal, called active from +8 up or from −8 down
[7] = S6 kinase pathway phospho-S6 level changes – cell-based, A549, cytoblot, luminescence, serum-stimulated, primary screen (AID 1158); conditions: 5 h, higher = more signal;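 note: serum-stimulated A549 lung adenocarcinoma cells; signal is phosphorylated S6 detected by cytoblot immunostaining with HRP secondary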
[8] = biological target: NADPH oxidase 2 (Homo sapiens) (UniProt P04839); experiment: compounds shifting NOX2 Amplex Red fluorescence – cell-based, HEK293-NOX2, PMA-stimulated, NOX inhibitor project, primary screen (AID 1159); conditions: 45 min, higher = more signal, called active from +8 up or from −8 down; note: test concentration not given here
[9] = biological target: NADPH oxidase 4 (Homo sapiens) (UniProt Q9NPH5); experiment: compounds shifting NOX4 Amplex Red fluorescence – cell-based, HEK293-NOX4, tetracycline-induced, NOX inhibitor project, primary screen (AID 1160); conditions: HEK293-NOX4, Amplex Red H2O2 fluorescence, 45 min; higher = more signal, called active from +8 up or from −8 down
[10] = biological target: NADPH oxidase 5 (Homo sapiens) (UniProt Q96PH1); experiment: compounds shifting NOX5 Amplex Red fluorescence – cell-based, HEK293-NOX5, NOX inhibitor project, primary screen (AID 1161); conditions: HEK293-NOX5, ionomycin, 45 min, higher = more signal
Sequence of NADPH oxidase 5 (Homo sapiens) (Q96PH1 whole entry, looked up): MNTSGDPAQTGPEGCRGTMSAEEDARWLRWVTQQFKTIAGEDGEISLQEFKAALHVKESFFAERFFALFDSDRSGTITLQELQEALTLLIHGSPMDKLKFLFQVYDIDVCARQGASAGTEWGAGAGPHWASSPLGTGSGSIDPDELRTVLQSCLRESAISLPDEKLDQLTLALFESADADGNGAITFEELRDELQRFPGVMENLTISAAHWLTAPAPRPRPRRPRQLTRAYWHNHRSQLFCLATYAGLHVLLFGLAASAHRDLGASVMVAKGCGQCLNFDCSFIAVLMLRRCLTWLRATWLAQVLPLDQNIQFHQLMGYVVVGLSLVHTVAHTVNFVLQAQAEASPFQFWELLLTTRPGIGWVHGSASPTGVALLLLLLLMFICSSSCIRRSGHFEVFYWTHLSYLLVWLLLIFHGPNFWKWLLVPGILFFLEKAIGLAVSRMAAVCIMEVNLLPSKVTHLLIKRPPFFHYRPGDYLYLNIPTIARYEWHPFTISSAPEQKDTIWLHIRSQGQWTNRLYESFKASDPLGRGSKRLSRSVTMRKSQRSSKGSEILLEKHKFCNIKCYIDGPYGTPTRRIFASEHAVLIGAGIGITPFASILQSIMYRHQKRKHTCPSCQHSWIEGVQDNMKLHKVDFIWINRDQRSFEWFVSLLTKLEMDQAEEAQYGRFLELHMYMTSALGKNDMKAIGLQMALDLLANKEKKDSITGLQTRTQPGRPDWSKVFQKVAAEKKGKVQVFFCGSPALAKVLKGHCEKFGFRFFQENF

Sequence of NADPH oxidase 2 (Homo sapiens) (P04839 whole entry, looked up): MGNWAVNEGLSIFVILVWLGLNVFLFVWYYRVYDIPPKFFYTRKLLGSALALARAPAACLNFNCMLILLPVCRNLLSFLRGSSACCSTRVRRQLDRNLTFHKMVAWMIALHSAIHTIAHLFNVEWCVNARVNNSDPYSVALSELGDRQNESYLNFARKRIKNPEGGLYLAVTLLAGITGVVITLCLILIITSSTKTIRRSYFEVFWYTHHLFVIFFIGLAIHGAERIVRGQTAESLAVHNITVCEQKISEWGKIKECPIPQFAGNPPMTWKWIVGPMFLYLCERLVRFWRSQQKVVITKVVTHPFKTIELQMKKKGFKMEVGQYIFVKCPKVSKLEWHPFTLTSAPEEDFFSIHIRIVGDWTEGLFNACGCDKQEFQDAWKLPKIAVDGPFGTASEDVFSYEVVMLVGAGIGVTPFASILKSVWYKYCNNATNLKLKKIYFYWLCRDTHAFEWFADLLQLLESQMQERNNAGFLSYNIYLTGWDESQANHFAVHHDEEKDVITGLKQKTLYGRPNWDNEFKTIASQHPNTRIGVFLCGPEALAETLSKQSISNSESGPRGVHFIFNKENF
Sequence of NADPH oxidase 4 (Homo sapiens) (Q9NPH5 whole entry, looked up): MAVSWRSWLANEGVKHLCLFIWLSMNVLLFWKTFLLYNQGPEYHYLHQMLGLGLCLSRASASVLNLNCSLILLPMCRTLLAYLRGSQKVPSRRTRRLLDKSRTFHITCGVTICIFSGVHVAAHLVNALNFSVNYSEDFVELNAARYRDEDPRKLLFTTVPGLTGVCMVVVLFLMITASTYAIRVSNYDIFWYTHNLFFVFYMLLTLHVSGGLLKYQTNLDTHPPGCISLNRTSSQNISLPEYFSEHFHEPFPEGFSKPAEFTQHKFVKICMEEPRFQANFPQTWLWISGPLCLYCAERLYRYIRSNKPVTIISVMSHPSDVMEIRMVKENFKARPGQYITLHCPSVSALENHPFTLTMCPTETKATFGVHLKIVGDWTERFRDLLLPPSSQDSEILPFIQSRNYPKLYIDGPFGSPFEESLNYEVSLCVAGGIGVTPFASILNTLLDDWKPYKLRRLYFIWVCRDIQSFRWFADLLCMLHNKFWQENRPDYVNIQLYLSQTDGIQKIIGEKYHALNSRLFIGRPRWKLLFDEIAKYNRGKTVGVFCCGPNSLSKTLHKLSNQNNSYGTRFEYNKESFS

SMILES | z-score [1] | composite z-score [2] | z-score [3] | z-score [4] | z-score [5] | z-score [6] | z-score [7] | z-score [8] | z-score [9] | z-score [10]
O=C1N(CCS(=O)(=O)c2ccccc2)c2ccccc2[C@H]2OC(c3ccc(OCCCO)cc3)=N[C@@]12Cc1ccccc1 | -1.05 (inactive) | 0.253 | 31.2 (active) | 27.5 (active) | 3.08 (inactive) | 6.96 (inactive) | 0.468 | -1.85 (inactive) | 1.07 (inactive) | -0.191
COc1cc(NN2C(C(O)c3ccc(N(C)C)cc3)C=CC3C(=O)N(c4ccccc4)C(=O)C32)cc(OC)c1OC (stereo not given) | -2.71 (inactive) | 0.315 | 1.76 (inactive) | -0.891 (inactive) | 0.742 (inactive) | -0.765 (inactive) | 1.15 | -2.65 (inactive) | -4.37 (inactive) | -4.75
CCOC(=O)C[C@H]1[C@H](OC(=O)c2ccc(-c3ccccc3)cc2)[C@@H](NC(=O)CC(C)C)c2cc(OCCCO)ccc2N1C(=O)c1ccc2ccccc2n1 | -0.0672 (inactive) | -0.274 | 2.19 (inactive) | 0.0409 (inactive) | 0.457 (inactive) | 0.238 (inactive) | 0.2 | -1.89 (inactive) | 0.452 (inactive) | -0.0775
COC(=O)[C@@]1(Cc2ccc(F)cc2)[C@H]2c3cc(C(=O)N(C)C)n(Cc4ccc(OC(F)(F)F)cc4)c3C[C@H]2CN1C(=O)c1ccccc1 | -1.4 (inactive) | 0.651 | -0.0341 (inactive) | 0.673 (inactive) | -0.0751 (inactive) | 0.692 (inactive) | -0.139 | 0.195 (inactive) | -0.44 (inactive) | 0.205
CC(C)C(CO)N1C(=O)[C@@H]2[C@H]3C(=O)OCC=C[C@H]3OC23C=CCN(c2ccc(Cl)cc2)C(=O)[C@@H]13 (stereo not given in full) | 0.284 (inactive) | -0.0642 | 0.0695 (inactive) | 0.406 (inactive) | 1.06 (inactive) | 0.035 (inactive) | -0.4 | 1.1 (inactive) | 0.164 (inactive) | 1.78
COc1ccc([Si](C)(C)[C@@H]2[C@@H](CCO)O[C@]3(C(=O)N(Cc4ccccc4)c4ccc(N5C(=O)c6cccc7cccc5c67)cc43)[C@H]2C)cc1 | 0.487 (inactive) | -0.0111 | 2.72 (inactive) | 2.2 (inactive) | 0.504 (inactive) | 1.16 (inactive) | -0.0126 | 0.326 (inactive) | 0.1 (inactive) | 2.32
[N-]=[N+]=Nc1ccccc1[C@@H]1OC(c2ccc(OCCCO)cc2)=N[C@]1(Cc1ccccc1)C(=O)O | 0.78 (inactive) | 0.433 | 33.2 (active) | 30 (active) | 3.46 (inactive) | 8.04 (active) | -0.465 | -1.61 (inactive) | 1.27 (inactive) | -0.586
[N-]=[N+]=NCc1ccccc1[C@H]1OC(c2ccc(OCCCO)cc2)=N[C@@]1(Cc1ccccc1N=[N+]=[N-])C(=O)NCC(O)CO (stereo not given in full) | -0.502 (inactive) | 0.54 | 27.6 (active) | 21 (active) | 1.37 (inactive) | 2.09 (inactive) | -0.48 | -3.08 (inactive) | -0.592 (inactive) | -1.71
CCCC1(C(=O)OC)C=C2C(=C(C)C(=O)C2C)CN1 (stereo not given) | -1.8 (inactive) | 0.193 | -0.0775 (inactive) | -0.0273 (inactive) | -0.0148 (inactive) | 0.274 (inactive) | -0.386 | 0.43 (inactive) | -1.28 (inactive) | -2.88
C=CCC(OC(C)=O)[C@@H]1[C@@H](N(Cc2ccc(-c3cccc(C(F)(F)F)c3)o2)C(=O)c2ccc(-c3ccccc3)cc2)c2cc(OCCCO)ccc2N1C(=O)Cc1ccc2ccccc2c1 (stereo not given in full) | -0.75 (inactive) | 0.0451 | 0.702 (inactive) | 0.609 (inactive) | 0.191 (inactive) | 0.532 (inactive) | 0.0285 | -1.34 (inactive) | -1.69 (inactive) | -0.791
